Screening results (PubChem)
Pf Dd2 inh: blocks in vitro growth of P. falciparum Dd2; P. falciparum Dd2 growth, SYBR Green, 72 h; hit rate 4.3% among 120,000; Potency, µM (doses to about 28.9 µM), without a hit: at the top dose activity, negative = inhibition, actives largely listed as inhibitors; active = well fitted inhibition curve with a large enough effect;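 also: plate controls were DMSO vehicle for no effect and reference drug for full effect; nearly all actives have a fitted effect of over 65% in size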
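Readout: SYBR Green fluorescence, 485 nm excitation, 535 nm emission, after ~16 h lysis at 37C. Before that, Dd2-infected red cells (2.5% hematocrit) grew 72 h with compound, 29 uM top final concentration.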
The depositor's hits bear a star; [ ] = dose if it differs, or a comment. The sample as a whole holds a higher share of hits than the screen did. Potency is read from the fitted curve at half-maximal effect.

`CCS(=O)(=O)Nc1ccc(C2(C(=O)NCc3cccs3)CCCCC2)cc1` gave Pf Dd2 inh inactive.
For CCc1nc(SC)ncc1C(=O)N1CCN(c2cc(Cl)ccc2C)CC1 the results were Pf Dd2 inh inactive.
O[C@H]1[C@H](NCc2ccc(-c3ccccc3)cc2)[C@H]2CO[C@H](O2)[C@@H]1Sc1ccccc1 was read as Pf Dd2 inh -29%[44.1 µM].
`Cc1nnc2ccc(NC(C)C)nn12` gave Pf Dd2 inh 0%.
Screening Cc1ccc(C(=O)N2C[C@@H](Oc3cccnc3)C[C@H]2C(N)=O)s1 returned Pf Dd2 inh 4%.
`COc1ccc(-c2nnc3n2CCN(C(=O)c2ccccc2Cl)C3)cc1` gave Pf Dd2 inh -29%.
Screening Cc1ccsc1C(=O)N1CCCC(c2noc(COc3ccccc3F)n2)C1 (stereo not given) returned Pf Dd2 inh 9%.
`CC1=C(C(=O)NC2CC(=O)N(Cc3cccc4ccccc34)C2)OCCO1` (stereo not given) gave Pf Dd2 inh -20%.
`CCCn1cc(S(=O)(=O)c2ccc(OCC)cc2)c(=O)c2cc(C)ccc21` gave Pf Dd2 inh -13%.
CCN1C(=O)C2CC3(CCN(C(=O)Cc4ccccc4)CC3)CN2C1=O (stereo not given) was read as Pf Dd2 inh inactive.
Screening CNc1ccc(C)cc1C(=O)N1CCC2(CCCN(C)CC2)CC1 returned Pf Dd2 inh 10µM*.
Screening COc1ccccc1Cc1nc2ccccc2nc1SCC(=O)NCc1ccccc1Cl returned Pf Dd2 inh 0.89µM*.
CCn1ccc(C(=O)N2CCc3nnc([C@@H]4C[C@@H](O)CN4C)n3CC2)n1 was read as Pf Dd2 inh 3%.
For CN1CCN(S(=O)(=O)c2cc(C(=O)O)cc(-c3ccncc3)c2)CC1 the results were Pf Dd2 inh -19%.
Screening COc1ccc(C(=O)N2[C@@H]3CC[C@H]2CC(NC(=O)c2ccc(F)cc2)C3)cc1OC (stereo not given in full) returned Pf Dd2 inh inactive.
`CCc1nn(-c2ccc(OC)cc2)c(Oc2ccccc2F)c1CCC(=O)NC(C)C` gave Pf Dd2 inh 7.9µM*.
Cc1cccc(Cn2c(CNC(=O)c3ccccc3)nc3ccccc32)c1 was read as Pf Dd2 inh -5%.
Cc1ccc2nc(C3CCCN(Cc4cccc(-c5cccnc5)c4)C3)[nH]c(=O)c2c1 (stereo not given) was read as Pf Dd2 inh 6.3µM*.
Screening Cn1nccc1C(=O)N1C[C@@H]2CCCN3CCC[C@@H]([C@H]23)[C@H]1CCCC(=O)NCc1ccccc1 returned Pf Dd2 inh -22%.
Screening O=C(c1cc2cc(F)ccc2[nH]1)N1CCC(CO)(CCCc2ccccc2)CC1 returned Pf Dd2 inh -13%.
Screening COCC(=O)N1CCCC(C(=O)NCCCn2nc(C)c(Cl)c2C)C1 (stereo not given) returned Pf Dd2 inh -12%.
For COCc1noc([C@@H]2CN(Cc3cc(C)nn3C)C[C@H]2C(N)=O)n1 the results were Pf Dd2 inh -3%.
Screening OCC1CN(c2ccncn2)CC12CCN(Cc1ccncc1F)CC2 (stereo not given) returned Pf Dd2 inh inactive.
For CN(CC1CCOCC1)C(=O)Cc1c(F)cccc1Cl the results were Pf Dd2 inh 13%.
Screening COc1ccc(Cl)cc1C(=O)N1CCCN(c2cc(-c3ccc(F)cc3)[nH]n2)CC1 returned Pf Dd2 inh inactive.
COc1ccc(-n2nc(C(=O)NCCCOC(C)C)c3c4ccccc4n(C)c3c2=O)cc1 was read as Pf Dd2 inh -13%.
CC(C)c1ccc(NC(=O)c2cnn3c(C(F)F)cc(-c4ccccc4)nc23)cc1 was read as Pf Dd2 inh 5µM*.
For CCn1c(=O)n(CC)c2cc(N3CCCCC3)c(NC(=O)Nc3ccccc3Cl)cc21 the results were Pf Dd2 inh 10µM*.
Screening CC(C)n1cc(CN2CCC(CO)(Cc3ccccc3Cl)CC2)cn1 returned Pf Dd2 inh -11%.
For COc1ccc(CN2CCC3(CC2)C(=NC2CCCC2)NC(=O)N3c2cc(F)cc(F)c2)cc1 the results were Pf Dd2 inh -12%.
`Cc1ccc(C)c(C(=O)N2CCC(c3nc4c(nnn4Cc4ccccc4)c(=O)[nH]3)CC2)c1` gave Pf Dd2 inh 11µM*.
COc1cc(NC(=O)Cn2ccn3nc(-c4ccc(F)cc4)c(CO)c3c2=O)cc(OC)c1 was read as Pf Dd2 inh -21%.
Screening COC(=O)[C@@H]1C[C@@H](NS(=O)(=O)c2ccc(C(F)(F)F)cc2)CN1C returned Pf Dd2 inh -5%.
For COc1ccc(C(=O)N2CCCC(n3cc(-c4nc(C(C)C)no4)nn3)C2)cc1 (stereo not given) the results were Pf Dd2 inh 13µM*.
For CS(=O)(=O)N1CCCC1c1noc(CCC(=O)N2CCC(N3CCCCC3)CC2)n1 (stereo not given) the results were Pf Dd2 inh -16%.
CNC(=O)[C@@H]1CN(C(=O)CCc2cc(OC)no2)C[C@H]1c1n[nH]c(C)n1 was read as Pf Dd2 inh 6%.
Screening COc1cccc(Cn2c(=O)n(CC3CCC(C(=O)NC(C)C)CC3)c(=O)c3sccc32)c1 (stereo not given) returned Pf Dd2 inh -8%.
`CCOC(=O)c1cccc(Nc2c3c(nc4ccccc24)CCC3)c1` gave Pf Dd2 inh 10µM*.
Cc1ccc(-c2nnc(C3CN(C(=O)C4CCC4)CC34CCOCC4)o2)cc1 (stereo not given) was read as Pf Dd2 inh 23%.
CC1(c2noc(C3CC3)n2)CCN(C(=O)CCc2nc3ccc(Cl)cc3[nH]2)CC1 was read as Pf Dd2 inh inactive.
Screening CC(=O)N[C@@H]1CN(C(=O)c2[nH]c3c(C)ccc(C)c3c2C)C[C@H]1C(C)C returned Pf Dd2 inh -26%.
Cc1noc(C)c1-c1cc(-c2ccc(CN(C)C)cc2)cn2cncc12 was read as Pf Dd2 inh 2.8µM*.
For Cc1ccc(-c2nn3c(C)nnc3c3ccccc23)cc1S(=O)(=O)NC(C)(C)CO the results were Pf Dd2 inh -29%.
For COc1ccc(C(=O)NC2CCN(c3cc(-c4cccs4)[nH]n3)C2)cn1 (stereo not given) the results were Pf Dd2 inh inactive.
For Cc1cc(C)n(Cc2ccc(C(=O)NCC(=O)N3CCCCCNC(=O)CC3c3ccccc3)o2)n1 (stereo not given) the results were Pf Dd2 inh -19%.
`Cc1ccc2nc(C3CCN(Cc4cccc(Cl)c4)CC3)[nH]c(=O)c2c1` gave Pf Dd2 inh 1%.
For NCc1ccc(-c2nc(C3CCOC3)nn2Cc2ccccc2)cc1 (stereo not given) the results were Pf Dd2 inh 4.5µM*.
CCC1CCCCN1CCCNC(=O)c1c(O)nc2ccccn2c1=O (stereo not given) was read as Pf Dd2 inh -5%.
For Cc1ccccc1Nc1c(-c2ccc(Cl)s2)nc2c(C)cccn12 the results were Pf Dd2 inh -11%.
Cc1cccc(CC(=O)N(C)CC2CCOCC2)c1 was read as Pf Dd2 inh 39%.
For O=C(O)Cn1nc(C2CCOC2)nc1C1(c2ccccc2)CC1 (stereo not given) the results were Pf Dd2 inh -5%.
